Source: PubChem BioAssay (EPA / NIEHS)
Inconclusive results are not listed. Calls of active or inactive are those of the source. The calls were made as follows: active = hit-call score of the fitted dose curve at least 0.9, where 1 is the maximum; inconclusive = response in the unintended direction; inactive = score below 0.9.

System: not listed separately
Assay: ACEA_ER_AUC_viability: ACEA Biosciences xCELLigence Real-Time Cell Analysis on Estrogen Receptor Agonism for Viability (AID 2283782);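 also: hit means loss of impedance signal meaning reduced cell growth or viability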
Outline: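 Continuous-exposure impedance cell analysis uses T-47D cells in charcoal-stripped serum, eight 1:4 dilutions topping at 100 uM final, biological duplicate. Area under the growth curve at 80 h is fitted against DMSO baseline.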

Row | SMILES | outcome | AC50
1 | COc1cc(/C=C/C(=O)CC(=O)/C=C/c2ccc(O)c(OC)c2)ccc1O | inactive | 
2 | CC(=O)OC/C=C(\C)CCC=C(C)C | inactive | 
3 | CCCCCCC(=O)OCC | inactive | 
4 | COc1cccc2c1C(=O)c1c(O)c3c(c(O)c1C2=O)C[C@@](O)(C(=O)CO)C[C@@H]3O[C@H]1C[C@H](N)[C@H](O)[C@H](C)O1 | inactive | 
5 | Cc1nc(-c2ccc3c(c2)CCN(CCC2CCC(NC(=O)/C=C/c4ccc(F)cc4)CC2)CC3)no1 (stereo not given) | inactive | 
6 | CNCc1cc(F)ccc1Oc1ccc(Cl)c(Cl)c1 |  | 29.9 µM (active)
7 | C1CCC(SSC2CCCCC2)CC1 |  | 92.3 µM (active)
8 | Oc1ccc2c(c1)OC[C@@H](N1CCC(O)(c3ccc(F)cc3)CC1)[C@H]2O | inactive | 
9 | CN1CCN(Cc2cc(-c3ccc4[nH]c(=O)oc4c3)co2)[C@@H](c2ccc(F)cc2)C1 |  | 50.8 µM (active)
10 | Cc1ccc(Cl)cc1 | inactive | 
11 | COc1ccc(S(=O)(=O)N2C(=O)[C@@](c3ccccc3OC)(N3C[C@H](O)C[C@H]3C(=O)N(C)C)c3cc(Cl)ccc32)c(OC)c1 |  | 24.3 µM (active)
12 | COc1cc(-c2nc(NC(=O)c3cc4cc(C)cc(C)c4n3CC(=O)O)sc2CCC2CCCCC2)c(OC)cc1Cl |  | 11.4 µM (active)
13 | O=C(N[C@@H](Cc1ccccc1)[C@@H](O)C(=O)N1C[C@@H](O)[C@@H](O)C1)c1cc2cc(Cl)ccc2[nH]1 |  | 55.2 µM (active)

Target: AR (gene 367) (UniProt P10275)
Sequence (P10275 whole entry, looked up): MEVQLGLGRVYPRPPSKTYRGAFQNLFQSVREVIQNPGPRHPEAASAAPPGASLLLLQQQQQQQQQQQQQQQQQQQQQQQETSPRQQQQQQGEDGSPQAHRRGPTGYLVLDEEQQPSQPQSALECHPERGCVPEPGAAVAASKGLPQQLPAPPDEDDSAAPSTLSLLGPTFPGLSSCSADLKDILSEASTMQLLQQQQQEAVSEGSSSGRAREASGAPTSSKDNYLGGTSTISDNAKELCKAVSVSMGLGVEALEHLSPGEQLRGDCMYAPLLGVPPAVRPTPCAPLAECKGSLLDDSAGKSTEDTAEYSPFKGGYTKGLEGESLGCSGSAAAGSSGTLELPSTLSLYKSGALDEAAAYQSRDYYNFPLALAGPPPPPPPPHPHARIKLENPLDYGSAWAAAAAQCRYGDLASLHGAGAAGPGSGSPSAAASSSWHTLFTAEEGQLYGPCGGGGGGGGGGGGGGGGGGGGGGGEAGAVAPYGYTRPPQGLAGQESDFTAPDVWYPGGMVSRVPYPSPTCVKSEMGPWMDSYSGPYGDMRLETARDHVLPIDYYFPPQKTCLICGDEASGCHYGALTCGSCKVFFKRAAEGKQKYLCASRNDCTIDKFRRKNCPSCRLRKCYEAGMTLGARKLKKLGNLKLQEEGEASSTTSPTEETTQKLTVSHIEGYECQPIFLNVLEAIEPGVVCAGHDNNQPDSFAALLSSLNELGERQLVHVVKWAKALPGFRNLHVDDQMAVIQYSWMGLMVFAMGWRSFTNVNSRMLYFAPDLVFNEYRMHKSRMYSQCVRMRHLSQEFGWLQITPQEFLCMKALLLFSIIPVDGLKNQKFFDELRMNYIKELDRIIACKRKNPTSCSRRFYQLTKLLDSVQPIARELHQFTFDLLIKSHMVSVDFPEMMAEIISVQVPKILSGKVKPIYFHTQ
Assay: ACEA_AR_agonist_80hr: ACEA Biosciences xCELLigence Real-Time Cell Analysis on Androgen Receptor Agonism for Proliferation (AID 2283783);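 also: hits increase impedance growth signal above DMSO baseline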
Outline: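 Real-time cell-growth kinetics were recorded by electrode impedance in 22Rv1 cells exposed to test chemicals up to 100 uM final; the 80 h timepoint served as the readout, fitted upward relative to DMSO controls, in biological duplicate.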

Row | SMILES | outcome
14 | COc1cc(/C=C/C(=O)CC(=O)/C=C/c2ccc(O)c(OC)c2)ccc1O | inactive
15 | COCCOCCOC | inactive
16 | COc1cc(C=O)ccc1O | inactive

Target: AR (gene 367) (UniProt P10275)
Assay: ACEA_AR_antagonist_80hr: ACEA Biosciences xCELLigence Real-Time Cell Analysis on Androgen Receptor Antagonism for Proliferation (AID 2283787);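 also: 22Rv1 human prostate cancer cells with growth followed by electrical impedance; hits lower the impedance growth signal relative to DMSO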
Outline: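 Using 22Rv1 cells held in assay medium, we dosed compounds (100 uM maximum final, 1:4 serial, eight points, 0.5% DMSO at top) and recorded cell-electrode impedance; the 80 hr timepoint was analyzed against DMSO.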

Row | SMILES | AC50 | outcome
17 | COc1cc(/C=C/C(=O)CC(=O)/C=C/c2ccc(O)c(OC)c2)ccc1O | 25.9 µM (active) | 
18 | Cc1cccc(Nc2cc(Cl)nc(SCC(=O)O)n2)c1C |  | inactive
19 | COCCOCCOC |  | inactive
20 | COc1ccc2c(c1)c(CC(=O)O)c(C)n2C(=O)c1ccc(Cl)cc1 | 34.1 µM (active) | 
21 | Cc1nc(-c2ccc3c(c2)CCN(CCC2CCC(NC(=O)/C=C/c4ccc(F)cc4)CC2)CC3)no1 (stereo not given) | 23.2 µM (active) | 
22 | CCCCCCCCCCC |  | inactive
23 | Cc1cccc([N+](=O)[O-])c1C |  | inactive
24 | COCCOC[C@H](CC1(C(=O)NC2CCC(C(=O)O)CC2)CCCC1)C(=O)Oc1ccc2c(c1)CCC2 (stereo not given in full) | 18.2 µM (active) | 
25 | CCCCCC(=O)O |  | inactive
26 | O=C(O)Cc1ccccc1Nc1c(Cl)cccc1Cl | 70.9 µM (active) | 
27 | Cc1ccc(C)c(C)c1 |  | inactive
28 | COc1ccc(S(=O)(=O)N2C(=O)[C@@](c3ccccc3OC)(N3C[C@H](O)C[C@H]3C(=O)N(C)C)c3cc(Cl)ccc32)c(OC)c1 | 24 µM (active) | 
29 | CC(=O)Oc1ccccc1C(=O)O |  | inactive
30 | COc1cc(-c2nc(NC(=O)c3cc4cc(C)cc(C)c4n3CC(=O)O)sc2CCC2CCCCC2)c(OC)cc1Cl | 11.6 µM (active) | 
